We go through 91 compounds from PubChem BioAssay AID2314 (National Center for Advancing Translational Sciences (NCATS), 2010).

Hit rate of the full screen: of about 300,000 compounds, about 37,000 (12%) were called active. No stated cut-off is given here; in the data, active means max response mostly above about 13% (no sharp cut-off); inactive means mostly below about 14%. The entries come from a sample that favours actives as a whole.

This experiment can be described thus: Cycloheximide Counterscreen for Small Molecule Inhibitors of Shiga Toxin. Further: read at 38.3 µM for the half of the compounds with a filed dose; 0% is about no effect. The conditions noted are these: cell reporter, cycloheximide protein synthesis inhibition counterscreen; hits give high values. For orientation: Counterscreens check selectivity or assay interference.
Turning to `CC1(C)CC(=O)C2=C(C1)Nc1cc(C(=O)c3ccccc3)ccc1NC2c1ccccn1` (stereo unspecified), the max response was 5.93% (inactive). Turning to `COc1ccccc1OCC(=O)O/N=C(\N)c1ccccn1`, the max response is 46.9% (active). With `C/C(=N\NC(=O)CNC(=O)C(c1ccccc1)c1ccccc1)c1ccc(C)cc1` the figure was -6.41% (inactive); with `COc1ccc(COC(=O)N/N=C(\C)CC(=O)Nc2ccc(Cl)cc2)cc1`, 12.4% (inactive); with `Cc1ccc(N(C)C(=O)Oc2cccc3ccc(C)nc23)cc1`, -4.01% (inactive). For the compound `Cc1nc2nc(C)c(NS(=O)(=O)c3ccc(C(C)(C)C)cc3)c(=O)n2[nH]1`, the max response is 1.21% (inactive).

As to `O=C(/C(=C/c1cccc(Cl)c1)c1nc2ccccc2[nH]1)c1ccccc1`, the max response is 46.6% (active). As to `COc1ccc(CNC(=O)C(NS(=O)(=O)c2cccc3nsnc23)C(C)C)cc1` (stereo unspecified), the max response is 2.57% (inactive).

As to `COC(=O)c1ccccc1NC(=O)C1CCN(S(=O)(=O)c2cc(OC)ccc2OC)CC1`, the max response was -2.41% (inactive). With `Cc1ccc(C(=O)NC2CCN(C(=O)Nc3ccccc3Cl)CC2)cc1` the figure was -2.19% (inactive); with `Cc1cc(-n2cnc(-c3cn(C)nc3C)n2)no1`, 21.3% (active). As for `COCC1CCN(C(=O)CCc2nnc(C3(c4ccc(Cl)cc4)CCC3)o2)C1` (stereo unspecified), the max response is 44% (active). With `O=C(C/C(=N\NC(=O)c1ccccc1Br)C(F)(F)F)c1cccs1` the figure was -1.94% (inactive); with `Nc1ccccc1C(=O)NC1CCCCNC1=O` (stereo unspecified), -3.17% (inactive); with `CCOC(=O)Cc1csc(NC(NC(=O)OCC)(C(F)(F)F)C(F)(F)F)n1`, -0.89% (inactive). For `CCn1c(COc2ccccc2)nnc1SCC(=O)Nc1ccc2c(c1)OCCO2`, the max response is 8.26% (inactive). With `CC(=O)N1CCc2cc(S(=O)(=O)NC3CCCCC3)ccc21` the figure was -2.05% (inactive); with `O=C(COc1ccc([N+](=O)[O-])cc1)Nc1cccc(C(=O)Nc2ccccc2C(=O)O)c1`, -6.64% (inactive); with `CC(C)Cc1nnc(NC(=O)CCc2ccccc2)s1`, -1.48% (inactive). For the compound `C=CCNC(=O)c1sc(SC)cc1-c1ccc(Cl)cc1`, the max response is -0.634% (inactive). Consider `CCc1ccc(N(C(=O)c2csnn2)C(C(=O)NC2CCCCC2)c2ccncc2)cc1` (stereo unspecified), for which the max response is 8.95% (inactive).

On to `CCC(C)[C@H](NC(=O)N1c2ccccc2NC(=O)[C@@H]1C(C)C)C(=O)N[C@@H](Cc1ccccc1)C(=O)O` (stereo partly specified), for which the max response was 1.02% (inactive). For `Cc1cc(NC(=O)CCC(=O)N(CC(=O)NCC2CCCO2)c2ccccc2)no1` (stereo unspecified), the max response was -1.66% (inactive). The value for `Cc1ccc(S(=O)(=O)Nc2nc3ccccc3s2)cc1[N+](=O)[O-]` was -1.91% (inactive).

Regarding `O=C(COc1ccccc1)NCCc1nc2ccccc2[nH]1`, the max response is -4.17% (inactive). Consider `O=C(NCCCN1CCOCC1)c1ccc(N2CCCC2)c([N+](=O)[O-])c1`, for which the max response is 1.3% (inactive). With `Brc1ccc(-c2csc(N/N=C/c3cccnc3)n2)cc1` the figure was 19.4% (active). As to `CCN1CCN(C(=O)c2cc3cc4ccc(OC)cc4nc3s2)CC1`, the max response was 15.1% (active). The value for `Cc1ccc(NC(=O)C2CC(c3ccc(F)cc3)=NO2)cc1` (stereo unspecified) was 4.66% (inactive). `Cc1cc(-c2n[nH]c(=S)n2-c2ccc(C)c(C)c2)no1`: the max response was 10.2% (inactive). In the case of `CCN1CCN(CCNC(=O)c2ccc3c(c2)NC(=O)/C(=C\c2ccc(OC)c(OC)c2)S3)CC1`, the max response was 1.31% (inactive).

Consider `OCC1(Cc2ccccc2)CCN(Cc2cc3ccccc3o2)CC1`, for which the max response is 1.07% (inactive). As for `COc1ccc(OC)c(S(=O)(=O)Nc2cccc(-c3ccc4nncn4n3)c2)c1`, the max response was -3.34% (inactive). For `Cc1ccc(-c2noc(CSc3nnc(-c4ccncc4)n3-c3ccc(F)cc3)n2)cc1`, the max response is 0.685% (inactive).

Consider `C/C(=N\NC(=O)c1cccc([N+](=O)[O-])c1)c1cccnc1`, for which the max response is 11.9% (inactive). For `O=C(CCN1c2ccccc2Sc2ccccc21)Nc1ccccc1`, the max response is 9.13% (inactive).

Consider `NS(=O)(=O)c1ccc(CNC(=O)c2ccc(Cl)cc2[N+](=O)[O-])cc1`, for which the max response was -0.486% (inactive). Regarding `O=C(Cc1ccccc1)Nc1ccc(NC(=O)c2cccnc2)cc1`, the max response was -2.68% (inactive).

For `O=C(Cn1cc(C(=O)c2cccs2)c2ccccc21)NCc1cccs1`, the max response was 39% (active). Consider `O=C(NNc1ccccc1Cl)C(O)(c1cccc(C(F)(F)F)c1)c1cccc(C(F)(F)F)c1`, for which the max response is -4.75% (inactive). With `COc1cc(OC)cc(C(=O)Nc2ccc(-c3nc4ccccc4o3)c(O)c2)c1`, the max response is 24.8% (active).

Regarding `O=C(O)c1ccc(S(=O)(=O)N2CCC(Cc3ccccc3)CC2)cc1`, the max response was -8.01% (inactive). As to `CCn1ccnc1CNC(=O)CC1C(=O)NCCN1CCCc1ccccc1` (stereo unspecified), the max response was -2.05% (inactive).

`C=CCC1CCC(=O)N2CCCC12` (stereo unspecified): the max response was -5.3% (inactive).

As for `O=C(N/N=C/c1ccccn1)C12CC3CC(CC(C3)C1)C2`, the max response was 14.7% (active).

With `O=C(C1CCN(S(=O)(=O)Cc2ccccc2)CC1)N1CCCc2ccccc21`, the max response was 11.2% (inactive). As for `O=C(Cc1ccc(-c2ccccc2)cc1)NC(c1ccccc1)c1ccccc1`, the max response is 1.24% (inactive).

Consider `CCc1cc2cc(OC)ccc2nc1SCC(=O)Nc1cc(OC)c(OC)cc1C(=O)O`, for which the max response is -1.72% (inactive).

Take `CC(=O)c1ccc(NC(=O)c2ccc3c(Cl)c4c(nc3c2)CCCC4)cc1`: the max response was -0.107% (inactive). With `CCC(CC)NC(=O)/C=C/c1cccc([N+](=O)[O-])c1`, the max response is -4.49% (inactive).

`CCN(CC)S(=O)(=O)c1ccc(N2CCN(C)CC2)c(NC(=O)Nc2ccccc2F)c1`: the max response was -3.4% (inactive). The value for `COc1ccccc1N1CCN(C(=O)CSc2nnc(-c3ccoc3C)o2)CC1` was -1.64% (inactive); that for `O=C1CCC(C(=O)N2CCN(c3ccccc3Cl)CC2)CN1CC1CCCCC1` (stereo unspecified) was 9.87% (inactive). Regarding `CC(=O)c1cccc(OCc2cc(C(=O)NC(C)Cc3cccnc3)no2)c1` (stereo unspecified), the max response was 23% (active). Take `O=C(Oc1cccc(N2C(=O)C3C4c5ccccc5C(c5ccccc54)C3C2=O)c1)c1ccco1` (stereo unspecified): the max response was -4.24% (inactive). As for `CCC1CCCCN1C(=O)CSc1nc(C)cc(C)n1` (stereo unspecified), the max response was 0.953% (inactive). Regarding `CCC(CC)C(=O)Nc1c2c(nn1-c1ccc(C)cc1)CS(=O)(=O)C2`, the max response is -1.32% (inactive). On to `COc1cccc(/C=C/C(=O)Nc2ccc3c(c2)OCCO3)c1`, for which the max response was 51.1% (active). For the compound `Cc1cccc(CSc2ccc(-c3cccs3)nn2)c1`, the max response is 35% (active). For `Cc1noc(C)c1COc1ccc2ccc(=O)oc2c1`, the max response was -2.41% (inactive). Turning to `CC(C)(C)NC(=O)CSC(=Nc1ccccc1F)NC#N`, the max response is 27.7% (active). For the compound `N#Cc1ccccc1S(=O)(=O)N1CCN(C(=O)c2cc(-c3ccccc3)nn2-c2ccccc2)CC1`, the max response is -0.928% (inactive). For the compound `CCOC(=O)/C(C#N)=C/c1ccc(N2CCCCC2)cc1`, the max response is 40.9% (active). Regarding `COc1ccc(NC(=O)CCCC(=O)c2ccccc2)cc1`, the max response was 12% (inactive). For the compound `O=C(Nc1ccc(NC(=O)c2ccccc2F)cc1)c1ccccc1F`, the max response was 12.7% (inactive). For the compound `Cc1ccc(CCCOC(=O)C[N+]2(C)CCCC2)cc1`, the max response is -2.71% (inactive). The value for `NC(=O)c1nsc(C(=O)N(CCCN2CCOCC2)C(C(=O)NC2CCCCC2)c2ccc(Cl)cc2)c1N` (stereo unspecified) was 0.533% (inactive); that for `CC(C)(C)C(=O)/C(C#N)=C/c1ccc(O)cc1` was 8.63% (inactive).

Consider `COc1ccc(N(CC(=O)NC2CCCCC2)C(=O)CNC(=O)c2ccco2)c(OC)c1`, for which the max response was 1.11% (inactive).

Regarding `COc1cccc(NC(=O)CS(=O)(=O)c2cn(CC(=O)N3CCOCC3)c3ccccc23)c1`, the max response is -5.36% (inactive).

In the case of `C=CCN1C(=O)C(Cc2cccc(Cl)c2)S/C1=N/N=C/c1ccco1` (stereo unspecified), the max response is 6.81% (inactive). In the case of `CCOC(=O)CN1C(=O)C(=O)c2cc(C)ccc21`, the max response is -1.86% (inactive). Regarding `Cc1cc(C)nc(Nc2cc([N+](=O)[O-])ccc2C)n1`, the max response was 7.47% (inactive). Turning to `Cn1c(CSCC(=O)Nc2ccccc2)nnc1SCc1ccccc1`, the max response is 1.76% (inactive).

As for `CCNc1nc(NC(C)C)nc(N2CC(=O)N(CC(=O)OCC)C2=N)n1`, the max response was -5.32% (inactive). As to `CC(=O)Nc1ccc(NS(=O)(=O)c2ccc3c(c2)NC(=O)CC(=O)N3)cc1`, the max response is -2.79% (inactive). Consider `CCn1c(SCC(=O)c2ccc3ccccc3c2)nnc1-c1cccs1`, for which the max response was -2.54% (inactive). The value for `CN(C)Cc1ccc(F)cc1Sc1cc(Cl)ccc1Cl` was -1.42% (inactive); that for `CCN1CCN(C(=O)CN(C)S(=O)(=O)c2ccc(OC)cc2)CC1` was 4.5% (inactive); that for `COCCn1cnc2c1c(=O)n(CC(=O)NN)c(=O)n2Cc1ccccc1` was -14.6% (inactive). `CCc1ccc(OCC(O)CN2CCN(CCO)CC2)cc1` (stereo unspecified): the max response is -1.22% (inactive). As to `CCc1c(C)c2ccc(OC3CCCCC3=O)cc2oc1=O` (stereo unspecified), the max response was 16.5% (active).

`O=C1/C(=C/c2ccc3c(c2)OCO3)CCC/C1=C\c1ccc2c(c1)OCO2`: the max response is 0.534% (inactive). The value for `Cc1ccc(NC(=O)CN2CCC3(O)CCCCC3C2c2ccc3c(c2)OCO3)c(C)c1` (stereo unspecified) was -2.23% (inactive); that for `O=C1c2cccc(OCC(=O)N3N=C(c4cccs4)CC3c3ccc(F)cc3)c2CCN1Cc1ccccc1` (stereo unspecified) was 4.05% (inactive).

For `O=C(COc1ccc(Cl)cc1)NCCC1=CCCCC1`, the max response is -4.36% (inactive). Regarding `Cc1cc(C)c2nc3nc(C)cc(C)c3c(N)c2c1`, the max response is 15.1% (active). As for `O=S(=O)([N-]c1nc2ccccc2nc1-[n+]1ccc(Cc2ccccc2)cc1)c1ccc(Br)s1`, the max response is 10.5% (active). With `COc1ccccc1CSc1nc2ccccc2[nH]1`, the max response is 41% (active).

Take `COC(=O)c1ccc(Oc2nc(Nc3ccc(F)cc3)nc(N3CCCC3)n2)cc1`: the max response is 0.283% (inactive). For the compound `CCn1c2ccccc2c2cc(NC(=O)C/C(C)=N/NC(=O)c3ccccc3N)ccc21`, the max response is 39.3% (active).
